A selection: hits, their analogues and other compounds. The true share with any hit is near 0.35%.
Rtt109 Vps75: inhibitors of Candida albicans Rtt109/Vps75 histone acetyltransferase; Q5AAJ8; purified Rtt109/Vps75, ThioGlo CoA-SH fluorescence, 4 h; inhibition, % at 34.9 µM; hit rate 0.16% among 330,000;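 active means inhibition of at least 50% in every replicate; inconclusive means best replicate reaches 50% inhibition but some replicates fall short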
Target sequence (Q5AAJ8 whole entry, looked up): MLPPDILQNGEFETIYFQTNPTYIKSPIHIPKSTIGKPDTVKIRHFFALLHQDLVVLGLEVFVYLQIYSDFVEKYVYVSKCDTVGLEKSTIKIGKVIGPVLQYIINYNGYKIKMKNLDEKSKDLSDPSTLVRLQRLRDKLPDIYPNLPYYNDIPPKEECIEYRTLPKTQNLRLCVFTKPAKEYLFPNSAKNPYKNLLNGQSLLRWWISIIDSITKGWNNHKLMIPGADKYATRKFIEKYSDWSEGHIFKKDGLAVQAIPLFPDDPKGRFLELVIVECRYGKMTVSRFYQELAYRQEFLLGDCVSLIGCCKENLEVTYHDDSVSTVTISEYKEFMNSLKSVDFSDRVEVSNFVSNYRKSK
ERAP1 HTS inh: ERAP1 (human) enzyme inhibition. recombinant ERAP1, Leu-AMC fluorescence, 60 min. Q9NZ08. inhibition, % at 10.7 µM. hit rate 0.15% among 340,000;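 active means mean replicate inhibition of at least 30%, or all replicates individually reaching that 30% level; inactive means mean below 30% and not every replicate reaching it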
PvdQ acylase: P. aeruginosa PvdQ acylase inhibition; inhibition, % at 10 µM; AID 488965; hit rate 0.063% among 340,000; purified PvdQ acylase, fluorescence plate reader; in the data active means inhibition above about 30%, passing the limit was not always enough; inconclusive means no clear call, values can overlap the other calls
ERp5 block: inhibitors of human ERp5; Q15084; hit rate 0.05% among 350,000; inhibition, % at 9.99 µM; ERp5 insulin aggregation, absorbance 650 nm, 90 min;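 active means mean replicate inhibition above about 25%, with every replicate also reaching it, limit read from the data, passing the limit was not always enough; inconclusive means only one of those two criteria met; inactive means neither criterion met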
PDI inh: inhibitors of human protein disulfide isomerase; hit rate 0.052% among 350,000; P07237; PDI insulin aggregation turbidity, A650, 90 min; inhibition, % at 10 µM;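 active means mean inhibition across replicates of 30% or more, whatever share of single replicates reach that level; inconclusive means mean inhibition below 30% while every single replicate reaches 30%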
Hits are given with their value; . = inactive; ? = inconclusive; / = no result shown; ! = not active in a repeat.

SMILES	Rtt109 Vps75	ERAP1 HTS inh	PvdQ acylase	ERp5 block	PDI inh
Cc1ccc(/C=C2\SC(=S)N(C(Cc3ccccc3)C(=O)O)C2=O)cc1 (centres undefined)	62.0	/	.	/	.
COc1ccc(C(=O)/C=C/c2ccccc2)c(O)c1	.	.	.	.	/
Cn1nc(-c2ccccn2)nc2c(=O)n(C)c(=O)nc1-2	.	.	.	101.6	139.1
CN1C(=O)c2cc(NC(=O)c3ccc(F)cc3)ccc2OC[C@H]2O[C@@H](CC(=O)NCC3CC3)CC[C@@H]21	/	.	/	.	/
C[N+]1(CC2COC3(CCCCC3)O2)CCCCC1 (centres undefined)	.	54.0	.	.	.
Cc1ccc2nc3c(cc(C(=O)NCC4CCCO4)c(=N)n3CCCOC(C)C)c(=O)n2c1 (centres undefined)	.	/	.	/	.
CNC(=O)c1ccc(NC(=O)CC23CC4CC(CC(C4)C2)C3)cc1	.	.	.	.	.
COc1cccc(/C=C/C(=O)c2ccc(NC3=NCCCS3)cc2)c1	.	.	.	.	.
C[n+]1cccc(/C=N/NC(=O)CC23CC4CC(CC(C4)C2)C3)c1	/	95.9	.	.	.
Cc1c(-n2cc(C(=O)c3ccccc3O)cc(C#N)c2=O)c(=O)n(-c2ccccc2)n1C	.	/	.	/	89
Cc1cc(C)nc(N(C#N)Cc2cccc3ccccc23)n1	.	/	.	/	.
C[C@H](CO)N1C[C@H](C)[C@@H](CN(C)Cc2ccc(C(=O)O)cc2)OCc2cn(nn2)CCCC1=O	/	.	/	.	/
CCCCCC[N+](C)(C)CC/C=C1/c2ccccc2Sc2ccc(Cl)cc21	73.4	.	.	.	.
C[C@H]1CN([C@@H](C)CO)C(=O)Cc2cc(NC(=O)Nc3cccc4ccccc34)ccc2O[C@H]1CN(C)Cc1ccc(C(F)(F)F)cc1	/	.	/	69	/
O=C(OC(C(=O)NCc1ccccc1)c1ccco1)c1ccccc1 (centres undefined)	/	.	/	.	/
Cc1cc(Cl)c(S(=O)(=O)N2CCCCCC2)cc1OCC(N)=O	.	/	.	/	.
CCC(=O)N(C)C[C@@H]1Oc2ncc(C#Cc3ccncc3)cc2C(=O)N([C@@H](C)CO)C[C@@H]1C	/	35.8	/	.	/
Cc1cc2nc(C(C)(C)C)cc(N)n2n1	.	.	.	.	.
COc1ccc(CN(C)C(=O)c2cc(S(=O)(=O)N3CCCCCC3)ccc2OC)cc1OC	57	.	.	.	.
CCC(=O)N(C)C[C@H]1Oc2ncc(C#Cc3ccncc3)cc2C(=O)N([C@@H](C)CO)C[C@H]1C	/	.	/	.	/
O=S(=O)(NN1CCOCC1)c1ccc(Br)cc1	52.5	.	.	.	.
CC(C)NC(=O)N(C)C[C@H]1Oc2ccc(NC(=O)Nc3cccc4ccccc34)cc2C(=O)N([C@H](C)CO)C[C@@H]1C	/	.	/	.	/
COc1ccc(NC(=O)Nc2cccc3c2O[C@H](CN(C)Cc2ccc(-c4ccccc4)cc2)[C@@H](C)CN([C@@H](C)CO)C3=O)cc1	/	.	/	/	/
C=CC#CC1(O)CC(C)[N+](C)(C)CC1C (centres undefined)	.	106	.	.	.
Cc1cc(C)nc(N(C#N)Cc2ccccc2)n1	.	/	38	/	.
SMILES	Rtt109 Vps75	ERAP1 HTS inh	PvdQ acylase	ERp5 block	PDI inh
COc1ccc(NC(=O)Nc2ccc3c(c2)C(=O)N([C@H](C)CO)C[C@H](C)[C@@H](CN(C)C(=O)C2CCCCC2)OCCCC[C@H](C)O3)cc1	/	.	/	30	/
Cc1cccc(/C=C/C(=O)c2ccc(NC3=NCCCS3)cc2)c1	.	34.7	.	.	.
CCCNC(=O)N(C)C[C@@H]1Oc2ncc(-c3ccncc3)cc2C(=O)N([C@H](C)CO)C[C@@H]1C	/	32.9!	/	.	.
CN(C)c1nccc(N(Cc2ccccc2)Cc2ccccc2)c1C#N	.	/	.	/	.
CCn1c(CCn2c3ccccc3c3ccccc32)n[nH]c1=S	50.3	/	.	/	.
COc1ccc(NC(=O)N2C[C@H](O)COC[C@H]3O[C@@H](CC(=O)NCc4ccccc4OC)CC[C@@H]32)cc1	/	.	/	.	/
Cc1cc(Cl)c(S(=O)(=O)N2CCCC2)cc1OCC(N)=O	50.1	.	.	.	.
COc1ccc(NS(=O)(=O)c2ccc3c(c2)[C@H]2C=CC[C@H]2[C@@H](c2ccc(C(=O)O)cc2)N3)cc1	.	31.9	.	.	.
C[C@H](CO)N1C[C@H](C)[C@@H](CN(C)S(=O)(=O)c2cn(C)cn2)Oc2ccc(NC(=O)c3ccncc3)cc2CC1=O	/	.	/	64.6	/
O=S(=O)(O)c1cccc2cccc(Nc3ccccc3)c12	.	42.7	.	.	.
CCn1c(CCc2ccccc2)n[nH]c1=S	.	.	.	.	.
